Results as given in PubChem BioAssay AID1159580 (chemical genetic matrix, 2015).
In all, about 5,500 compounds went through this assay and about 2,000 (36%) were called active. Inconclusive results (about 18%) are left out. This is one part of the list. A number with no mark means an inactive call. Rule as the data show it: active = normalized growth mostly below about 0.91 (no sharp cut-off); inconclusive = no clear call, values can overlap the other calls; inactive = mostly above about 0.92.

Experiment: chemical genetic growth profiling, strain panel (AID 1159580);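 also: tested at 20 µM; growth read once vehicle control cultures reached saturation at 30 °C; 1 = growth at the plate median or of vehicle wells; lower values mean less growth of the strain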
Settings: S. cerevisiae deletion strains, growth OD
[1] = locus YDL101C, strain DUN1, hits give low values
[2] = locus YHR030C, strain SLT2, hits give low values
[3] = locus YHR079C, strain IRE1, hits give low values
[4] = locus YJL095W, strain BCK1, hits give low values
[5] = locus YJR066W, strain TOR1, hits give low values
[6] = locus YLR113W, strain HOG1, hits give low values
[7] = locus YNL183C, strain NPR1, hits give low values
[8] = locus YOR061W, strain CKA2, hits give low values
[9] = locus YOR231W, strain MKK1, hits give low values
[10] = locus YPL256C, strain CLN2, hits give low values

## Clc1ccccc1N/N=C\Cc1nnnn1-c1ccccc1
Locus YAR019C, strain CDC15, hits give low values
  normalized growth: 0.982
Locus YBL105C, strain PKC1, hits give low values
  normalized growth: 0.966
Locus YBR135W, strain CKS1, hits give low values
  normalized growth: 0.962
Locus YBR136W, strain MEC1, hits give low values
  normalized growth: 0.966
Locus YBR160W, strain CDC28, hits give low values
  normalized growth: 0.97
Locus YDL017W, strain CDC7, hits give low values
  normalized growth: 0.98
Locus YDL028C, strain MPS1, hits give low values
  normalized growth: 0.972
[1]
  normalized growth: 0.976
Locus YDL108W, strain KIN28, hits give low values
  normalized growth: 0.974
Locus YDL132W, strain cdc53, hits give low values
  normalized growth: 0.953
Locus YDL214C, strain PRR2, hits give low values
  normalized growth: 0.904
Locus YDR052C, strain DBF4, hits give low values
  normalized growth: 0.974
Locus YDR054C, strain cdc34, hits give low values
  normalized growth: 0.96
Locus YDR226W, strain ADK1, hits give low values
  normalized growth: 0.972
Locus YDR477W, strain SNF1, hits give low values
  normalized growth: 0.898
Locus YER123W, strain YCK3, hits give low values
  normalized growth: 0.729
Locus YER133W, strain GLC7, hits give low values
  normalized growth: 0.91
Locus YFL009W, strain cdc4, hits give low values
  normalized growth: 0.965
Locus YFL029C, strain CAK1, hits give low values
  normalized growth: 0.966
Locus YFR003C, strain YPI1, hits give low values
  normalized growth: 0.97
Locus YFR019W, strain FAB1, hits give low values
  normalized growth: 0.831
Locus YFR028C, strain CDC14, hits give low values
  normalized growth: 0.957
Locus YGR040W, strain KSS1, hits give low values
  normalized growth: 0.91
Locus YGR052W, strain FMP48, hits give low values
  normalized growth: 0.827
Locus YGR092W, strain DBF2, hits give low values
  normalized growth: 0.282 (active)
[2]
  normalized growth: 0.924
[3]
  normalized growth: 0.85
Locus YHR082C, strain KSP1, hits give low values
  normalized growth: 0.951
Locus YHR205W, strain SCH9, hits give low values
  normalized growth: 0.863
Locus YIL147C, strain SLN1, hits give low values
  normalized growth: 0.971
[4]
  normalized growth: 0.716
Locus YJL128C, strain PBS2, hits give low values
  normalized growth: 0.951
Locus YJL157C, strain FAR1, hits give low values
  normalized growth: 0.893
Locus YJR016C, strain ILV3, hits give low values
  normalized growth: 0.96
Locus YJR066W, strain TOR1 (second series), hits give low values
  normalized growth: 0.774
[5]
  normalized growth: 0.888
Locus YKL048C, strain ELM1, hits give low values
  normalized growth: 0.92
Locus YKL067W, strain YNK1, hits give low values
  normalized growth: 0.89
Locus YKL101W, strain HSL1, hits give low values
  normalized growth: 0.889
Locus YKL193C, strain SDS22, hits give low values
  normalized growth: 0.966
Locus YKL203C, strain TOR2, hits give low values
  normalized growth: 0.929
[6]
  normalized growth: 0.923
Locus YLR133W, strain CKI1, hits give low values
  normalized growth: 0.888
Locus YLR403W, strain SFP1, hits give low values
  normalized growth: 0.814
Locus YML070W, strain DAK1, hits give low values
  normalized growth: 0.787
Locus YMR001C, strain CDC5, hits give low values
  normalized growth: 0.967
Locus YMR205C, strain PFK2 (second series), hits give low values
  normalized growth: 0.92
Locus YMR277W, strain FCP1, hits give low values
  normalized growth: 0.969
Locus YNL006W, strain LST8, hits give low values
  normalized growth: 0.98
Locus YNL020C, strain ARK1, hits give low values
  normalized growth: 0.878
Locus YNL161W, strain CBK1, hits give low values
  normalized growth: 0.974
[7]
  normalized growth: 0.89
Locus YNL207W, strain RIO2, hits give low values
  normalized growth: 0.958
Locus YNL222W, strain SSU72, hits give low values
  normalized growth: 0.973
Locus YNL307C, strain MCK1 (second series), hits give low values
  normalized growth: 0.669
Locus YOL078W, strain AVO1, hits give low values
  normalized growth: 0.962
Locus YOL136C, strain PFK27, hits give low values
  normalized growth: 0.795
[8]
  normalized growth: 0.567 (active)
Locus YOR119C, strain RIO1, hits give low values
  normalized growth: 0.924
[9]
  normalized growth: 0.845
Locus YOR329C, strain SCD5, hits give low values
  normalized growth: 0.971
Locus YPL031C, strain PHO85, hits give low values
  normalized growth: 0.853
Locus YPL153C, strain RAD53, hits give low values
  normalized growth: 0.832
Locus YPL204W, strain HRR25, hits give low values
  normalized growth: 0.818
Locus YPL209C, strain IPL1, hits give low values
  normalized growth: 0.967
[10]
  normalized growth: 0.99
Locus YPR025C, strain CCL1, hits give low values
  normalized growth: 0.973
Locus YPR106W, strain ISR1, hits give low values
  normalized growth: 0.98
Locus YPR111W, strain DBF20, hits give low values
  normalized growth: 0.963
Strain NNK1, hits give low values
  normalized growth: 0.992
Strain TSCII, hits give low values
  normalized growth: 0.963

## CS(=O)(=O)c1ccc([C@@H](O)[C@H](CF)NC(=O)C(Cl)Cl)cc1
[2]
  normalized growth: 1.03
[3]
  normalized growth: 0.953
[4]
  normalized growth: 0.973
[5]
  normalized growth: 0.956
[6]
  normalized growth: 0.935
[7]
  normalized growth: 0.909
[9]
  normalized growth: 0.969
[10]
  normalized growth: 0.943

## Cc1cc(=O)c2c(O)c3c(cc2o1)OC(C)(C)CC3
Locus YAL013W, strain DEP1, hits give low values
  normalized growth: 1.01
Locus YBR021W, strain FUR4, hits give low values
  normalized growth: 1.07
Locus YBR229C, strain ROT2, hits give low values
  normalized growth: 1
Locus YCL029C, strain bik1, hits give low values
  normalized growth: 0.967
Locus YDL035C, strain GPR1, hits give low values
  normalized growth: 1.02
Locus YDL074C, strain BRE1, hits give low values
  normalized growth: 1.03
[1]
  normalized growth: 0.989
Locus YDL134C, strain PPH21, hits give low values
  normalized growth: 0.981
Locus YDL185W, strain tfp1, hits give low values
  normalized growth: 0.938
Locus YDL192W, strain arf1, hits give low values
  normalized growth: 0.965
Locus YDR101C, strain arx1, hits give low values
  normalized growth: 0.975
Locus YDR162C, strain NBP2, hits give low values
  normalized growth: 1.01
Locus YDR318W, strain mcm21, hits give low values
  normalized growth: 0.954
Locus YDR388W, hits give low values
  normalized growth: 0.966
Locus YDR502C, strain sam2, hits give low values
  normalized growth: 0.971
Locus YEL061C, strain CIN8, hits give low values
  normalized growth: 1
Locus YER110C, hits give low values
  normalized growth: 0.967
Locus YER155C, strain BEM2, hits give low values
  normalized growth: 0.995
Locus YER167W, strain BCK2, hits give low values
  normalized growth: 0.998
Locus YGL078C, strain dbp3, hits give low values
  normalized growth: 0.951
Locus YGL086W, strain mad1, hits give low values
  normalized growth: 0.983
Locus YGL248W, strain PDE1, hits give low values
  normalized growth: 1
Locus YGR078C, strain PAC10, hits give low values
  normalized growth: 0.998
Locus YGR135W, strain pre9, hits give low values
  normalized growth: 0.923
Locus YGR252W, strain gcn5, hits give low values
  normalized growth: 0.931
[2]
  normalized growth: 0.992
Locus YHR079C, strain IRE1 (second series), hits give low values
  normalized growth: 0.962
Locus YHR094C, strain hxt1, hits give low values
  normalized growth: 0.975
Locus YHR129C, strain ARP1, hits give low values
  normalized growth: 0.993
Locus YHR200W, strain rpn10, hits give low values
  normalized growth: 0.968
Locus YIL066C, strain RNR3, hits give low values
  normalized growth: 1.01
Locus YIL073C, strain SPO22, hits give low values
  normalized growth: 0.899
Locus YIL125W, strain kgd1, hits give low values
  normalized growth: 0.978
Locus YIR030C, strain dcg1, hits give low values
  normalized growth: 0.949
[4]
  normalized growth: 0.972
Locus YJL134W, strain LCB3, hits give low values
  normalized growth: 1
Locus YJL168C, strain set2, hits give low values
  normalized growth: 0.969
Locus YJL187C, strain SWE1 (second series), hits give low values
  normalized growth: 0.973
Locus YKL009W, strain mrt4, hits give low values
  normalized growth: 0.992
Locus YKL068W, hits give low values
  normalized growth: 0.976
Locus YKL085W, strain MDH1 (second series), hits give low values
  normalized growth: 1
Locus YKL085W, strain MDH1, hits give low values
  normalized growth: 1
Locus YKL190W, strain CNB1, hits give low values
  normalized growth: 1
Locus YKR001C, strain vps1, hits give low values
  normalized growth: 0.96
Locus YLR039C, strain RIC1, hits give low values
  normalized growth: 1.01
Locus YLR058C, strain SHM2, hits give low values
  normalized growth: 0.994
Locus YLR102C, strain apc9, hits give low values
  normalized growth: 0.975
Locus YLR268W, strain sec22, hits give low values
  normalized growth: 0.989
Locus YLR330W, strain CHS5, hits give low values
  normalized growth: 0.988
Locus YLR342W, strain FKS1 (second series), hits give low values
  normalized growth: 1.08
Locus YLR371W, strain rom2, hits give low values
  normalized growth: 0.95
Locus YLR418C, strain cdc73, hits give low values
  normalized growth: 0.972
Locus YML016C, strain PPZ1, hits give low values
  normalized growth: 1.01
Locus YML032C, strain rad52, hits give low values
  normalized growth: 0.963
Locus YML124C, strain tub3, hits give low values
  normalized growth: 0.971
Locus YMR078C, strain ctf18, hits give low values
  normalized growth: 0.951
Locus YMR223W, strain ubp8, hits give low values
  normalized growth: 0.959
Locus YMR263W, strain SAP30, hits give low values
  normalized growth: 0.973
Locus YMR307W, strain GAS1, hits give low values
  normalized growth: 1.21
Locus YNL067W, strain RPL9B, hits give low values
  normalized growth: 0.97
Locus YNL128W, strain TEP1, hits give low values
  normalized growth: 1
Locus YNL153C, strain GIM3, hits give low values
  normalized growth: 0.973
Locus YNL233W, strain BNI4, hits give low values
  normalized growth: 1.02
Locus YNL250W, strain rad50, hits give low values
  normalized growth: 0.967
Locus YNL271C, strain bni1, hits give low values
  normalized growth: 0.965
Locus YNL298W, strain CLA4, hits give low values
  normalized growth: 0.961
Locus YNL307C, strain MCK1, hits give low values
  normalized growth: 0.982
Locus YNL322C, strain KRE1, hits give low values
  normalized growth: 0.995
Locus YNR052C, strain pop2, hits give low values
  normalized growth: 0.949
Locus YOL012C, strain htz1
  normalized growth: 0.959
Locus YOL147C, strain pex11, hits give low values
  normalized growth: 0.967
[8]
  normalized growth: 1
Locus YOR069W, strain VPS5, hits give low values
  normalized growth: 0.997
Locus YOR136W, strain idh2, hits give low values
  normalized growth: 0.997
Locus YOR144C, strain elg1, hits give low values
  normalized growth: 0.973
Locus YOR184W, strain ser1, hits give low values
  normalized growth: 1
Locus YOR316C, strain cot1, hits give low values
  normalized growth: 0.964
Locus YPL055C, strain LGE1, hits give low values
  normalized growth: 1.05
Locus YPR119W, strain clb2, hits give low values
  normalized growth: 0.956
Locus YPR141C, strain kar3, hits give low values
  normalized growth: 0.946
Locus YPR163C, strain tif3, hits give low values
  normalized growth: 0.98
Locus YPR167C, strain met16, hits give low values
  normalized growth: 0.949
Strain wtn01, hits give low values
  normalized growth: 1
